For part of these data: Entries with a potency or affinity are not part of this list. Active and inactive are the calls of the source. Unless noted, how the calls were made is not given here.
Legend:
[1] = biological target: Calcium-dependent protein kinase 1 (Plasmodium falciparum (isolate 3D7)) (UniProt P62344); assay: PfCDPK1 kinase inhibitors, biochemical, TCAMS library (AID 1159585; cut-off not given, nearly all actives have IC50 up to about 0.98 µM;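 further: inhibitors leave more ATP so luminescence rises with inhibition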); settings: recombinant PfCDPK1, Kinase-Glo ATP depletion luminescence
[2] = biological target: Plasmodium falciparum protein kinase 6 (PK6, PF3D7_1337100) (UniProt Q8IDW1); assay: PfPK6 kinase inhibitors, biochemical, TCAMS library (AID 1159586); settings: recombinant PfPK6, Kinase-Glo ATP depletion luminescence
[3] = biological target: Protein kinase 7 (PK7), Plasmodium falciparum 3D7 (PF3D7_0213400) (UniProt Q7YTF7); assay: inhibition of Plasmodium PK7 catalytic activity – biochemical, TCAMS antimalarial set, Kinase-Glo luminescence (AID 1159587); settings: recombinant PfPK7, Kinase-Glo ATP depletion luminescence
[4] = biological target: Calcium-dependent protein kinase 4 (Plasmodium falciparum (isolate 3D7)) (UniProt Q8IBS5); assay: PfCDPK4 kinase inhibitors, biochemical, TCAMS library (AID 1159588; cut-off not given, nearly all actives have IC50 up to about 0.91 µM); settings: recombinant PfCDPK4, Kinase-Glo ATP depletion luminescence

Measured: outcome

Sequence of Calcium-dependent protein kinase 4 (Plasmodium falciparum (isolate 3D7)) (Q8IBS5 whole entry, looked up): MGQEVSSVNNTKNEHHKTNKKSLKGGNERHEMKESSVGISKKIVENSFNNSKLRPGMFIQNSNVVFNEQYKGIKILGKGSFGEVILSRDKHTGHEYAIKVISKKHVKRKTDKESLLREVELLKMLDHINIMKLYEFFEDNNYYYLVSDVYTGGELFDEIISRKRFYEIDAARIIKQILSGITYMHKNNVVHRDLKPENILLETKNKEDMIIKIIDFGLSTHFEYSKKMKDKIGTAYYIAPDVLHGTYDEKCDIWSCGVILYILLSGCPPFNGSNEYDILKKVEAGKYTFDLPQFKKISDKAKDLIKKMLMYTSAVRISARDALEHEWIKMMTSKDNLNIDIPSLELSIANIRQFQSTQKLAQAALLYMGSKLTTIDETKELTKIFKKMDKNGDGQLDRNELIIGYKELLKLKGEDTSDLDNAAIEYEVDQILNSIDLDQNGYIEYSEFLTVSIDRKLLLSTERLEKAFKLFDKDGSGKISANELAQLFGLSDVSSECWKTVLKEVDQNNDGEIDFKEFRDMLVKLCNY
Sequence of Protein kinase 7 (PK7), Plasmodium falciparum 3D7 (PF3D7_0213400) (Q7YTF7 1-343): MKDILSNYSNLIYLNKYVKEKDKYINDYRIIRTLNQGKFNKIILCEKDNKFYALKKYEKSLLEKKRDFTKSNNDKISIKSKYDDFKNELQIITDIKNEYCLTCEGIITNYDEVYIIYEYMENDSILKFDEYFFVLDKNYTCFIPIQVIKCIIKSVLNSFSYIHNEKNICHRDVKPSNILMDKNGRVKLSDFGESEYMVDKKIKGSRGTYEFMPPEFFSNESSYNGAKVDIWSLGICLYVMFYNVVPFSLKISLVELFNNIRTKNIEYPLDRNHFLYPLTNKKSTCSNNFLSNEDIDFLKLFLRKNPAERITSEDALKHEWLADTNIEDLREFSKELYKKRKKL
Sequence of Plasmodium falciparum protein kinase 6 (PK6, PF3D7_1337100) (Q8IDW1 1-305): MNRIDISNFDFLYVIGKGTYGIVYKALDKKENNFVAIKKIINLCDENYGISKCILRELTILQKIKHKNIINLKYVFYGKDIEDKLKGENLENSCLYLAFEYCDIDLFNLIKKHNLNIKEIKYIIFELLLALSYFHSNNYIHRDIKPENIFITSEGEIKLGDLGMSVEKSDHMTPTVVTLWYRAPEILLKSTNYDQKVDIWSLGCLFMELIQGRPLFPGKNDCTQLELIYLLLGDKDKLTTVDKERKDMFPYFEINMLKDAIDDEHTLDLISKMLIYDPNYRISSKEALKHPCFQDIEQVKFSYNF
Sequence of Calcium-dependent protein kinase 1 (Plasmodium falciparum (isolate 3D7)) (P62344 whole entry, looked up): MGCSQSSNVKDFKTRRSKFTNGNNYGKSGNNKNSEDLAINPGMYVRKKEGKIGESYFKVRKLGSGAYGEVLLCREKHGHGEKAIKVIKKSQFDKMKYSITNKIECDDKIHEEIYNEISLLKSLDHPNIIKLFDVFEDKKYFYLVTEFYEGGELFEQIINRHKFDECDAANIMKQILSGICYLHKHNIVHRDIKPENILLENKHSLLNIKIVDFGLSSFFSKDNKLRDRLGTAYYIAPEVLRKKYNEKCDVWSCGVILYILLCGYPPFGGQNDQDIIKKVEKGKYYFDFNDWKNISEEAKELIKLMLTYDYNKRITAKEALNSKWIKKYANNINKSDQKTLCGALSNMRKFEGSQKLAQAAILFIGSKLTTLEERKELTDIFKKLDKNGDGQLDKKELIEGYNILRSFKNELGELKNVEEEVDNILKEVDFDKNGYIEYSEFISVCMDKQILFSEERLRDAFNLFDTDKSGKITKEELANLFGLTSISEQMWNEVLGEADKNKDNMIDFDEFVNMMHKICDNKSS

CCCCCC(C)C(C)c1cc(O)c2c(c1)OC(C)(C)C=C2c1cc[n+]([O-])cc1 (stereo not drawn)
inactive: all assays above

CN(C)C(=S)N/N=C/c1cccc(O)c1O
inactive: all assays above

COc1ccc2nc(C)cc(N/N=C/c3cc(C)ccc3O)c2c1
inactive: all assays above

Oc1ccc(/C=N/NC(=S)Nc2cccc3ccccc23)c(O)c1
inactive: all assays above

O=[N+]([O-])c1ccc(Nc2nc(N/N=C/c3cc(Cl)cc(Cl)c3O)nc(Nc3ccccc3)n2)cc1
inactive: all assays above

COc1ccc2nc(/N=C(\N)NC(=O)Nc3ccccc3)nc(C)c2c1
inactive: all assays above

COc1ccc(N=[N+]([O-])c2ccccc2[N+]([O-])=Nc2ccc(OC)cc2)cc1
inactive: all assays above

NC(N)=N/N=C/c1c[nH]c2ccc(-c3ccccc3)cc12
inactive: all assays above

O=C1C=CC(=C2NC(c3ccccc3)=C(c3ccc4oc5ccc(C6=C(c7ccccc7)NC(=C7C=CC(=O)C=C7)N6)cc5c4c3)N2)C=C1
inactive: all assays above

COc1ccc(Nc2nc(N/N=C/c3cc(Br)ccc3O)nc(Nc3ccc([N+](=O)[O-])cc3)n2)cc1
inactive: all assays above

CCC[C@H](C(=O)NCCc1cccc(OC)c1)N1C(=O)c2c(ccc(OC)c2OC)C1C(=O)Nc1c(C)cccc1C (stereo partly drawn)
inactive: all assays above

CCOc1cc(/C=C/c2nc3ccccc3c(=O)[nH]2)cc(Cl)c1O
inactive: all assays above
